Bioassay records from PubChem BioAssay.
Tg IFNy HTS: blocks Toxoplasma gondii growth in the presence of IFN-gamma | Toxoplasma gondii growth in IFN-gamma-treated host cells; stronger effect = lower value | activity change, negative = inhibition, % (concentration not given with the values) | actives 3.8% (n = 69,000) | AID 1259416; in the data active = activity change below about -70%, passing the limit was not always enough;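 also: host cells are HeLa cells infected with Toxoplasma gondii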
* marks the source's active call; other numbers are inactive results. The full list was thinned out, with hits kept by preference.

SMILES | Tg IFNy HTS
Cc1cc(C)c(S(=O)(=O)N2CCC3(CC2)Nc2ccc(C)c(C)c2-n2cccc23)c(C)c1 | 40
Nc1nc(Nc2ccc(S(N)(=O)=O)cc2)nn1C(=O)c1c(F)cccc1F | -72*
Cc1ccc2[nH]c(=O)c(-c3nc(-c4ccc5c(c4)OCO5)no3)c(O)c2c1 | 335
CCN(CC)c1ccc2c(C)c(CC(C)=O)c(=O)oc2c1 | -98*
C[C@@H](NCCc1ccc(O)cc1)[C@@H](O)c1ccc(O)cc1 | -61
CC(C)c1nccn1CCCNC(=O)c1ccc(N2CCNC(=O)CC2)nc1 | 2
CNC(=O)c1ccc(-c2nc(CN3CCN(S(=O)(=O)c4c(C)cc(C)cc4C)CC3)c(C)o2)cc1 | -96*
COc1ccc(CNC(=O)Cn2ncc3c(N4CCN(C)CC4)ncnc32)cc1 | 0
CN(CC(=O)N1CCCC(c2nn(C(C)(C)C)c3ncccc23)C1)C1CCS(=O)(=O)C1 (stereo not drawn) | -29
Cc1cc(C)n(Cc2nc(-c3ccc(NC(=O)CCc4ccccc4)cc3)oc2C)n1 | -69
COc1cc(NCCN(C)S(C)(=O)=O)ncn1 | -48
Cc1nnc(Sc2nc(Sc3nnc(C)s3)nc(N3CCCCC3)n2)s1 | -84*
COc1ccc(-c2cc(-c3ccccc3)c(C)c(-c3ccccc3)n2)cc1 | -50
CCCn1c(CN[C@@H]2CCC[C@H]2Cc2cc(C)no2)nc2ccccc21 | -2
CCOCC1CCC2(CCN(C(=O)c3ccnnc3)CC2)N1CC1CC1 (stereo not drawn) | -20
CN(C)CC(=O)N1Cc2cc(Oc3cccnc3)ccc2C1c1cnco1 (stereo not drawn) | -36
COc1ccc(OCC(=O)NCCc2csc(-c3ccc(F)cc3)n2)cc1 | 51
CCOC(=O)c1cccc(P(C)(C)=O)c1 | 14
O=c1sc2ccccc2n1CCCOc1ccccc1 | -10
COc1cc(C2N3CCCN2CC3)ccc1OCc1ccccc1 (stereo not drawn) | 162
Cc1ccc(C)c(NC(=O)c2ccc(-c3nc(CN4CCN(c5ccccc5)CC4)c(C)o3)cc2)c1 | -40
C[C@@H]1CN([C@H](C)CO)C(=O)CCCn2nncc2CO[C@@H]1CN(C)Cc1cccc2c1OCCCO2 | -58
Cc1ccc(OCC(=O)NCCc2sc(-c3ccc(F)cc3)nc2C)cc1 | -24
O=C1CCc2cc(S(=O)(=O)N3CCCc4ccccc43)cc3c2N1CCC3 | 1
Cn1ncc2c(Sc3ccc(Cl)cc3)ncnc21 | -66
SMILES | Tg IFNy HTS
Cc1cc(Cl)ccc1NC(=O)Cn1ncc2c(N3CCC(C)CC3)ncnc21 | -53
COCC(=O)N1CCC2(c3ccccc3)CN(Cc3cccnc3)CC2C1 (stereo not drawn) | -6
Cc1nc(C)c(C(=O)NC(C)c2ccncc2)s1 (stereo not drawn) | -6
Cc1ccc(-c2nc(Cn3nnc(C(=O)NCCc4ccccc4)c3C)c(C)o2)cc1 | -49
N#Cc1c(-c2ccccc2)cc(-c2ccccc2)nc1SCc1nnc(-c2ccccc2)o1 | -100*
O=C(NCCc1csc(-c2ccc(F)cc2)n1)c1cccc(C(F)(F)F)c1 | -34
CCCCNS(=O)(=O)c1ccc(S(=O)(=O)NCc2ccncc2)cc1 | -80*
O=C(NCc1cccnc1)C1CCN(Cc2cc3ccccc3n2Cc2cccc(F)c2)CC1 | 0
COC(=O)C(Cc1csc2ccc(Cl)cc12)NC(=O)c1ccc(C(F)(F)F)cc1 (stereo not drawn) | 47
Cc1ccc(C(=O)N2CCc3c([nH]c4ccccc34)C2c2ccc(F)cc2)cc1 (stereo not drawn) | -19
O=C(Cc1c(F)cccc1Cl)NC(=O)NCCc1c(F)cccc1Cl | -83*
Cc1ccc(S(=O)(=O)Nc2ccc3c(c2)C(=O)N([C@H](C)CO)C[C@@H](C)[C@@H](CN(C)S(=O)(=O)c2cccs2)OCCCC[C@H](C)O3)cc1 | -117*
COc1ccc([C@H]2CC=CC[C@@H](C)Oc3ccccc3C(=O)N(C)[C@H](Cc3ccccc3)C(=O)N2)c(OC)c1 (mixture of isomers) | -79*
O=C(C1CCCCN1Cc1ccccc1)N1CCC(CO)(Cc2ccc(Cl)cc2)CC1 (stereo not drawn) | 23
Cc1ccc(NC(=O)C2CCCCC2C(=O)O)cc1Cl (stereo not drawn) | -4
c1ccc2c(c1)CNCC21CCN(C2CCOCC2)CC1 | -1
Cc1ccc(-c2nnc(-c3nc(NCCCN4CCCC4=O)c4ccccc4n3)o2)cc1 | 263
CNc1nc(C2CCNC2)nc2c1CCN(C)C2 (stereo not drawn) | -23
COC(=O)c1cccc(C2CC(=O)Nc3cc(O)c(C)cc32)n1 (stereo not drawn) | -81*
CCC(=O)N1C[C@@H]2c3nc(Nc4ccccc4)ncc3CS(=O)(=O)[C@H]2C1 | -1
CCCc1cc(=O)n2[nH]c(C(F)(F)F)c(-c3ccc(OC)cc3)c2n1 | -27
COCC(=O)N1CCCc2c(C#N)nn(C)c2C1 | 59
Cc1ccc(-c2nc(CCNC(=O)C(=O)Nc3ccc(C)c(F)c3)cs2)cc1 | 1
Cc1cc(N)n2c(nc3ccccc32)c1C#N | 116
Cc1cc(=O)[nH]n(-c2ccccc2)c1=O | -49
SMILES | Tg IFNy HTS
COc1ccc(NC(=O)c2ccc3nnc(C4CCN(Cc5ccccc5)C4)n3c2)cc1 (stereo not drawn) | -3
Cc1ccc(F)cc1NC(=O)c1c(O)c2cccnc2n(-c2cccc(F)c2)c1=O | -27
COc1ccccc1Oc1ccccc1C(=O)O | 0
O=c1[nH]c2cc(F)ccc2c(O)c1-c1nc(-c2ccccn2)no1 | -7
C[C@@H]1CN([C@@H](C)CO)S(=O)(=O)c2ccc(-c3ccc(F)cc3)cc2O[C@H]1CN(C)Cc1ccccc1C(=O)O | -15
Clc1ccc(-c2nccn2CCC2CCCCO2)cc1 (stereo not drawn) | -4
O=C(NCCc1csc(-c2ccc(Cl)cc2)n1)c1cccs1 | -79*
CCN1c2cc(C)ccc2-n2cccc2C12CCN(C(=O)Nc1ccc(C)c(Cl)c1)CC2 | 5
CN(C)C(=O)c1cnn(C2CCNC2)c1 (stereo not drawn) | 17
CC(C)[C@H](N)C(=O)OCCOCn1cnc2c(=O)[nH]c(N)nc21 | 2
Fc1cccc(CN(Cc2cncn2Cc2ccccc2)CC2CCCO2)c1 (stereo not drawn) | -93*
Cc1nnc(SCC(=O)Nc2cccc(Cl)c2N2CCCCC2)o1 | 183
Cc1ccn2cc(-c3ccc4c(c3)CC(C)N4S(C)(=O)=O)cc2c1 (stereo not drawn) | 72
Cc1cc(C)cc(NC(=O)c2nc(Nc3ccccc3)c3ccccc3n2)c1 | 5
COc1ccc(C(NC(=O)c2ccccc2)c2ccc(OC)cc2)cc1 | -26
O=C([C@@H]1C[C@@H](O)CN1)N1CCc2[nH]nc(-c3cccc4ccccc34)c2C1 | 15
COc1ccc(NC(=O)c2nc3c(n2C)CCN(Cc2ccccc2)C3)cc1 | -52
Cc1cccc(-c2nnc(-c3nc(NCc4ccc(C)o4)c4ccccc4n3)o2)c1 | -80*
COc1ccc(-c2nc(CNS(=O)(=O)c3ccc(OC)cc3)c(C)o2)cc1 | 0
CC(=O)Nc1nc(C(=O)NC2(c3ccc(F)cc3)CCCC2)cs1 | 0
O=S(=O)(c1cccs1)N1CCC2(CC1)NCCN=C2NCc1ccc(Cl)cc1 | -12
